This passage reports growth inhibition results from PubChem BioAssay (NCI).

The nature of test [1]: NCI Yeast Anticancer Drug Screen. Data for the rad50 strain (AID 155).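 Note: 0% = growth of vehicle-only cultures of the same strain.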 To be noted: S. cerevisiae rad50 strain growth inhibition, hits give high values; at 50.0 µM unless noted. The method in brief:
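Inhibition values express reduced yeast growth in compound-treated cultures relative to vehicle-treated controls.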

Test [2] in a line: NCI Yeast Anticancer Drug Screen. Data for the mec2-1 strain (AID 157). As to conditions: S. cerevisiae mec2-1 strain, hits give high values; at 50.0 µM unless noted. The essentials: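 Readout is yeast growth inhibition, normalised to vehicle-treated controls, in the mec2-1 strain exposed to compound.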
Test [3] is described as follows: NCI Yeast Anticancer Drug Screen. Data for the sgs1 mgt1 strain (AID 161).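 Note: 0% = growth of cultures given vehicle only.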 To be noted: S. cerevisiae sgs1 mgt1 strain, hits give high values; at 50.0 µM unless noted. The method in brief: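 Percent growth inhibition was derived by comparing compound-exposed mutant yeast with vehicle-exposed cultures. The strain carries alterations in DNA damage repair.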
Test [4] is described as follows: NCI Yeast Anticancer Drug Screen. Data for the cln2 rad14 strain (AID 165).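 Note: 0% = growth equal to vehicle treated cultures.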 To be noted: S. cerevisiae cln2 rad14 strain, hits give high values; at 50.0 µM unless noted. The method in brief:
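Relative to vehicle controls, growth inhibition of compound-treated cln2 rad14 yeast was recorded.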

A short description of test [5]: NCI Yeast Anticancer Drug Screen. Data for the bub3 strain (AID 167). To be noted: S. cerevisiae bub3 mutant strain, hits give high values; at 50.0 µM unless noted. The essentials:
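Steps: expose the mutant yeast strain to compound; grow alongside vehicle-treated cultures; measure growth; express inhibition against the vehicle cultures.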

The nature of test [6]: NCI Yeast Anticancer Drug Screen. Data for the mlh1 rad18 strain (AID 175). To be noted: S. cerevisiae mlh1 rad18 strain growth inhibition, hits give high values; at 50.0 µM unless noted. The method in brief:
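Test agents were incubated with a yeast strain of defined genotype (DNA damage repair defect). Inhibition of growth was derived by comparison with vehicle-exposed cultures.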

The structures appear in SMILES notation. Values joined by “and” are separate entries in the source; they are usually repeats but may differ in a detail not shown here. Equal entries are not always repeated. This is part of a sample that, as a whole, favours compounds with a hit. Of some 79,000 tested, about 15% had one in any assay. A number with no mark means an inactive call. Active and inactive are the calls of the source. Cut-off read from the data, not from the text of the source: active = growth inhibition above about 70%; inactive = the rest. Where a SMILES comes first, the peptide text is derived from it. [ ]: non-standard residue; d: D form. The star is where a group is joined. ξ: configuration not given here. Cbz = O=C(OCc1ccccc1)*; ξK = NCCCCC(N)C(=O)O

In the case of `COC(=O)C(Cc1nc2ccc(Cl)cc2[nH]c1=O)/C(=N\N)C(=O)Nc1cc(C)c(Cl)cc1S(=O)(=O)O` (stereo not drawn), the growth inhibition in test [1] was 24.9%; in test [2] it was -2%; in test [3], 5.5%; in test [4], -70.3%; in test [5] it was -3.35%; in test [6], 5.95%.

For `NC1(CC(=O)O)CCN(Cc2ccccc2)CC1`, the growth inhibition in test [1] was 4.05%; in test [2], 13%; in test [3], 3.9%; in test [4] it was -7.05%; in test [5] it was -1.15%; in test [6], 2.4%.

As to `CCN(CC)Cc1cc(O)ccc1NCCCNc1ccnc2cc(Cl)ccc12`, the growth inhibition in test [1] was 49.4%; in test [2], 11.1%; in test [3], 40.1%; in test [4], 16.4%; in test [5], -7.05%; in test [6], 12.1%.

As for `COc1cc2c(cc1OC)C(Cl)C(c1ccc(Br)cc1)=C2Cl` (stereo not drawn), the growth inhibition in test [1] was 36.9%; in test [2], 67.3%; in test [3] it was 72.5% (active); in test [4] it was 48.3%; in test [5], 55.4%; in test [6], 32.8%.

Turning to `CCN(CC)C(=S)Oc1cc(Cl)c(Cl)cc1Cl`, the growth inhibition in test [1] is -5.45%; in test [2] it was 3.8%; in test [3] it was -5.2%; in test [4], -2.55%; in test [6], 21.2%.

For `c1ccc(CSCc2cnc[nH]2)cc1`, the growth inhibition in test [1] was -1.3%; in test [2] it was 0.6%; in test [3], -1.95%; in test [4], 14.8%; in test [6] it was -6.95%.

Consider `NCC(=O)NC(CCCCNC(=O)OCc1ccccc1)C(=O)O` (stereo not drawn) (H-Gly-[ξK](Cbz)-OH), for which the growth inhibition in test [1] was -6.8%; in test [2], 21%; in test [3], -10.7%; in test [4], -3.5%; in test [6], -22.4%.

For `COc1ccccc1NC(=O)Oc1c(C(C)C)cccc1C(C)C`, the growth inhibition in test [1] was -5.35%; in test [2] it was 5.75%; in test [3], -3.7%; in test [4], -1.1%; in test [6] it was -17.4%.

As to `CN1C(=O)C(c2c[nH]c3ccccc23)N(C)C(=O)C1c1c[nH]c2ccccc12` (stereo not drawn), the growth inhibition in test [1] was -29.9%; in test [2], -10.8%; in test [3], -79.5%; in test [4] it was -20.1%; in test [6], -20%.

Turning to `CCCCCOC(=O)c1ccc(C(C)C)cc1`, the growth inhibition is 10.2% in test [1]; -6.2% in test [2]; 5.15% in test [3]; 8.5% in test [4]; 5.1% in test [6].

With `C=C1C(=O)O[C@@H]2C[C@@H](C)[C@@H]3C=CC(=O)[C@@]3(C)[C@@H](OC(=O)CCCC(=O)O[C@H]3[C@@H]4C(=C)C(=O)O[C@@H]4C[C@@H](C)[C@@H]4C=CC(=O)[C@]43C)[C@H]12`, the growth inhibition in test [1] was 50.1%; in test [2], 49%; in test [3] it was 57.6%; in test [4] it was 31.1%; in test [6], 34.9%.

On to `Clc1ccc(N=NNc2ccccc2)cc1`, for which the growth inhibition in test [1] is 29.6% and 6.7%; in test [2] it was -0.85% and -2.8%; in test [3], -22.9% and -22.1%; in test [4], -30.1% and -10.1%; in test [6] it was -16.4% and 30.2%.

Turning to `BrC1(Br)C2CCCCCCC21` (stereo not drawn), the growth inhibition in test [1] was -26.6%; in test [2], 4.85%; in test [3], 3.15%; in test [4], -6.6%; in test [6], -29.7%.

On to `NC1CCCC2CCC(N)C12` (stereo not drawn), for which the growth inhibition in test [1] was 17.9%; in test [2], 15.6%; in test [3] it was 20.8%; in test [4], 24.6%; in test [6], 20.2%.

Consider `COC(=O)c1cc(OCC#CC#CCOc2ccc(O)c(C(=O)OC)c2)ccc1O`, for which the growth inhibition is 3% in test [1]; -5.8% in test [2]; 9.65% in test [3]; -1.2% in test [4]; 14.1% in test [6].

In the case of `COc1ccc(/C=C/c2ccc(OC)cc2)cc1`, the growth inhibition in test [1] was 13.3%; in test [2], -8.1%; in test [3], 0.6%; in test [4], -13.4%; in test [6], 5.8%.

With `OC1(C#CC#CC2(O)CCCCC2)CCCCC1`, the growth inhibition in test [1] is 12.9%; in test [2] it was 15.7%; in test [3], 0.2%; in test [4], 10.1%; in test [5] it was 3.4%; in test [6], 4.2%.

As for `NC(Cc1cc(Br)c(Oc2ccc(O)cc2)c(Br)c1)C(=O)O` (stereo not drawn), the growth inhibition was 19.8% in test [1]; 12.8% in test [2]; -9.1% in test [3]; -0.55% in test [4]; 2.55% in test [5]; 20.9% in test [6].

In the case of `COc1ccc(C2(O)OCC(COc3cc(C)c(Cl)c(C)c3)O2)cc1OC` (stereo not drawn), the growth inhibition in test [1] is -10%; in test [2], 1.35%; in test [3] it was 8.85%; in test [4], 18.5%; in test [6], 3.45%.

Take `O=C(Nc1cccc(I)c1)OCCCl`: the growth inhibition in test [1] is 79.8% (active); in test [2] it was 7.5%; in test [3], 87.2% (active); in test [4], 0.4%; in test [6], 57.2%.

Regarding `Cc1ccc(S(=O)(=O)OC2CCN(C)CC2)cc1`, the growth inhibition in test [1] was 36.5%; in test [2] it was 6.75%; in test [3], 15.8%; in test [4], 9.6%; in test [6], 30.1%.

Regarding `O=C(Cl)C(=O)c1c[nH]c2ccccc12`, the growth inhibition in test [1] was 6.2%; in test [2], -1.95%; in test [3], -3%; in test [4], 1.65%; in test [5], -33.6%; in test [6] it was -12.5%.

On to `CC(=O)C(C)(CC#N)C(CC=O)CCC#N` (stereo not drawn), for which the growth inhibition in test [1] was 15.9%; in test [2], 4.7%; in test [3] it was 10.2%; in test [4], -1.45%; in test [5], 14%; in test [6], -1%.
